TDP1 cell noCPT: qHTS for Inhibitors of human tyrosyl-DNA phosphodiesterase 1 (TDP1): qHTS in cells in absence of CPT; 420,000 tested, 15% active; Potency, µM (highest dose often 46.2 µM), for inactives: top-dose activity change, negative = growth inhibition, most hits filed as inhibitors; DT40 Tdp1-/- hTDP1 cells, no CPT, ATP luminescence, 48 h; note: potency is the fitted concentration of half-maximal effect; nearly all actives have a fitted effect of over 55% in size
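DT40 Tdp1-/-;hTDP1 cells, no CPT (DMSO vehicle only), 400 cells/well; compounds pin-transferred; ≥48 hr, 37 °C; CellTiter-Glo 30 min RT dark, luminescence read.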
TDP1 cell CPT: qHTS for Inhibitors of human tyrosyl-DNA phosphodiesterase 1 (TDP1): qHTS in cells in presence of CPT; chicken DT40 Tdp1-/-;hTDP1 cells + 20 nM CPT, ATP luminescence, 48 h; Potency, µM (doses to about 46.2 µM), inactives show at the top dose activity change, negative = growth inhibition, actives largely listed as inhibitors; 420,000 tested, 12% active; AID 686979, 2013; note: potency is the fitted concentration of half-maximal effect; nearly all actives have a fitted effect of over 55% in size
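Chicken DT40 Tdp1-/- cells stably complemented with human TDP1 were seeded at 400 cells/well in medium containing 20 nM camptothecin, exposed to pin-transferred compounds, and grown at 37 °C for at least 48 hr. Viability was read as ATP luminescence.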
Six1-Eya2 blk: qHTS Assay for Inhibitors of the Six1/Eya2 Interaction | AlphaScreen GST-Six1/His-Eya2 binding, biochemical; hits give low values | activity change, % (test concentration not listed) | 360,000 tested, 0.56% active | AID 651725, 2012; in the data active = activity change below about -65%; inconclusive = mostly about -30% to -63%
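Compounds are tested against tagged Six1 and Eya2 proteins bridged by glutathione donor and nickel acceptor beads; after a one-hour incubation at 37 °C without light, AlphaScreen emission is recorded.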
IL-1B inflam inh: qHTS for Inhibitors of Inflammasome Signaling: IL-1-beta AlphaLISA Primary Screen | THP-1 LPS/ATP IL-1B secretion, AlphaLISA, 16 h; hits give low values | 360,000 tested, 4.7% active | AID 743279, 2014 | activity change, % at 57.5 µM; in the data active = activity change below about -50%; inconclusive = mostly about -30% to -49%
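Secreted IL-1B measured by AlphaLISA bead assay after 16 h compound exposure of THP-1 cells; compounds (final up to 57.5 uM) added 1 h before LPS (250 ng/mL) and ATP (1.25 mM) stimulation; lower signal means less secretion.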
TDP1 block: qHTS Assay for Inhibitors of Tyrosyl-DNA Phosphodiesterase (TDP1); 350,000 tested, 0.28% active; AID 485290, 2010; Tyrosyl-DNA phosphodiesterase 1 (Homo sapiens), Q9NUW8; Potency, µM (titrated, usually from 130 µM), inactives show top-dose activity change, negative = inhibition, most hits filed as inhibitors; recombinant TDP1, AlphaScreen DNA substrate cleavage; note: potency is the fitted concentration of half-maximal effect; nearly all actives have a fitted effect of over 40% in size
Target sequence (Q9NUW8 whole entry, looked up): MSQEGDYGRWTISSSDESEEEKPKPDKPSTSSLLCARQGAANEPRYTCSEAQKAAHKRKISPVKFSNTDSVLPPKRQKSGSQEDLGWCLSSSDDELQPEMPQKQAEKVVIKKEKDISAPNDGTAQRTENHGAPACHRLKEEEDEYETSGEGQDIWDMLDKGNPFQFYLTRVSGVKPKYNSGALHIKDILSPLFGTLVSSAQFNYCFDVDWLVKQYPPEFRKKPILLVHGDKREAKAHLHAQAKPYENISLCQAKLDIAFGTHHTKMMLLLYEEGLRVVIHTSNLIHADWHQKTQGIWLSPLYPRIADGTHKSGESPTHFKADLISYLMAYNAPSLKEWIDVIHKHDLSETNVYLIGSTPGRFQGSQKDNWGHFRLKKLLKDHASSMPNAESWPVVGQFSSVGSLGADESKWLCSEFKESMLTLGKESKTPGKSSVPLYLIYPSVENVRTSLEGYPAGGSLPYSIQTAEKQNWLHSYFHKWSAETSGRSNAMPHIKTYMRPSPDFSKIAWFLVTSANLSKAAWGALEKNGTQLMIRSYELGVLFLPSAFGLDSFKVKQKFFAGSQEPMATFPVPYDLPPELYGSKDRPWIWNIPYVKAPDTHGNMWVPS
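Recombinant human Tdp1 (E. coli-expressed, 1 nM final) preincubated with compounds 15 min at room temperature, then 5'-biotin/3'-phosphotyrosine-FITC DNA substrate (15 nM final) added for 5 min. AlphaScreen beads (10 ug/ml final) added 10 min; cleavage lowers signal.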
CtBP-E1A inh: qHTS Assay for Inhibitors of the CtBP/E1A Interaction; CtBP / adenovirus E1A interaction (AlphaScreen); AlphaScreen GST-E1A/His-CtBP binding, 1536-well; hits give low values; activity change, % (no concentration beside the values); 340,000 tested, 0.49% active; AID 651724, 2012; in the data active = activity change below about -65%; inconclusive = mostly about -30% to -63%
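Steps: dispense buffer (Tris pH 8.0, NaCl 300 mM, TCEP 1 mM, BSA, Tween 20); add 5X protein mix (GST-E1A, His-CtBP, 125 nM each); pin 23 nL compound; 2 h at 37 °C, dark; add 5X beads (50 ug/mL); 1 h; read.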
* hit, by the source's call; i = inactive; u = inconclusive; x = not tested or not shown; [ ] = remark or other dose. Most compounds without a hit are left out; they make up all but 18% or so of the library. Unless noted, calls come from the whole dose curve; as a rule, active = well fitted curve in the direction sought with a large enough effect; inconclusive = small, poorly fitted or top-dose-only effect, or another doubt; inactive = no such curve, though single readings can be large; an effect the other way counts as inactive or inconclusive. % is set by controls: 0 for no effect and ±100 for the full control effect.

SMILES	TDP1 cell noCPT	TDP1 cell CPT	Six1-Eya2 blk	IL-1B inflam inh	TDP1 block	CtBP-E1A inh
O=C1OCCC1Sc1ncnc2sc3c(c12)CCC3 (stereo not given)	-9.8%	-22.9%	-6.0	11.6	2.4%	-0.4
COc1cc(/C=N/NC(=O)c2csc3c2CCCC3)cc(OC)c1O	5.17µM*	u	-21.9	-6.6	0.0%	-22.2
Cc1cc(N2CCN(c3ncccn3)CC2)nc2c(C)cccc12	14.6µM*	u	4.7	39.9	x	4.0
CCOC(=O)c1c(CCl)nc2ccccc2c1-c1ccccc1	23.1µM*	13µM*	-1.1	-19.1	7.5%	0.5
CCN(CC)C(=O)CSC1=N/C(=C/c2ccco2)C(=O)N1c1ccc(OC)c(Cl)c1	u	20.6µM*	-12.0	-53.9*	0.0%	-2.0
CNc1ncnc2ccc(-c3ccc4c(c3)OCO4)cc12	18.4µM*	23.1µM*	x	x	x	x
COc1ccc(C2=NN(C(=O)CSc3ncccn3)C(c3cccc(OC)c3OC)C2)cc1 (stereo not given)	u	u	-10.5	-12.0	5.1%	8.0
O=C(/C=C/c1ccc2c(c1)OCO2)c1ccc(O)cc1O	u	u	-0.2	-94.5*	x	0.0
Cc1ccc([N+](=O)[O-])c(OCCCN2CCCCCC2)c1	u	u	-4.2	-7.1	5.1%	x
CNC(=O)Nc1ccc2nc(C)sc2c1	-14.7%	-29.6%	5.3	-10.4	-3.6%	2.6
CC1=NOC(=O)/C1=C\c1ccc(-c2ccc(Cl)cc2Cl)o1	11.6µM*	13µM*	-16.9	-62.4*	-3.2%	8.4
CC(C)Cc1ccc(CN2C(C)C(=O)N(Cc3cn(Cc4ccco4)nn3)CCS2(=O)=O)cc1 (stereo not given)	u	u	-20.7	u	x	1.7
O=C(c1cc(-c2ccco2)on1)N1CCc2ccccc2C1	u	u	-3.4	22.6	1.9%	-0.3
OCCNc1nc(Nc2ccccc2)nc2ccccc12	13µM*	10.3µM*	6.8	x	0.2%	-5.5
COc1cc(SC#N)ccc1N=Cc1c(C)[nH]n(-c2cccc3ccccc23)c1=O	10.3µM*	10.3µM*	u	-76.4*	5.9%	u
CCOC(=O)c1ccc(NC(=O)CC2C(=O)N(c3cccc(OC)c3)C(=O)N2Cc2ccc(OC)cc2)cc1 (stereo not given)	u	20.6µM*	x	x	6.4%	x
S=C(NC1CCCCC1)N1CCOCCOCCN(C(=S)NC2CCCCC2)CCOCCOCC1	u	u	2.3	-9.1	x	-11.0
COc1ccc(-c2onc(C)c2-c2ccccc2)c(O)c1	18.4µM*	u	5.8	-1.2	5.3%	-2.1
O=[N+]([O-])c1cccc(-c2nnc3n2CCCCC3)c1	-11.4%	-5.0%	4.5	-16.8	10.5%	5.3
COc1ccc(NS(=O)(=O)c2ccc(C)c(NC(=O)NC3CCCCC3)c2)cc1	u	u	1.4	-73.6*	-2.7%	-0.8
CSc1ccc(CNC(=O)c2cc3cc(S(=O)(=O)N4CCCCC4)ccc3n2C)cc1	u	-20.2%	x	x	5.4%	x
COc1ccc(/C=C(\NC(=O)c2ccco2)C(=O)N2CCCCC2)cc1	-5.9%	1.4%	-0.3	12.6	8.1%	3.3
CC(C)N1CCC(N2CCN(C/C=C/c3ccc(F)cc3)CC2CCO)CC1 (stereo not given)	u	u	0.0	0.0	x	-2.5
C(=N\Nc1nc(-c2ccccn2)nc2ccccc12)/c1ccccc1	x	x	u	x	2.7%	-29.0
NC(=S)N=Nc1c(O)[nH]c2c(Cl)cc(Cl)cc12	4.61µM*	16.4µM*	u	u	x	u
SMILES	TDP1 cell noCPT	TDP1 cell CPT	Six1-Eya2 blk	IL-1B inflam inh	TDP1 block	CtBP-E1A inh
O=C(COC(=O)c1n[nH]c2ccccc12)NC(=O)NC12CC3CC(CC(C3)C1)C2	9.2µM*	13µM*	-1.9	28.5	-2.0%	6.0
O=c1[nH]c(=O)n(-c2ccccc2)c2c1C(C(F)(F)F)(C(F)(F)F)N=C(CCC1CCCCC1)N2	18.4µM*	u	11.1	20.6	1.8%	-11.5
COc1cc(=O)n2c(c1C(=O)N(C)Cc1ccsc1)CCN(Cc1c(C)nc3sccn13)CC2	-23.8%	-3.9%	x	x	x	x
CCCCCn1c(=N)n(CC(O)COc2cccc(C)c2)c2ccccc21 (stereo not given)	2.06µM*	2.91µM*	x	x	-1.1%	x
CCc1cccc(Nc2ncnc3onc(-c4ccc(F)cc4)c23)c1	16.4µM*	23.1µM*	x	x	-5.3%	x
COc1ccccc1CNC(=O)CSc1ccc(-c2sc(-c3ccccc3)nc2C)nn1	18.4µM*	u	x	x	0.0%	x
CCCC#Cc1ccc2c(c1)O[C@H](CN(C)S(=O)(=O)c1cccc(OC)c1)[C@H](C)CN([C@H](C)CO)S2(=O)=O	16.4µM*	14.6µM*	-12.8	-15.9	x	1.0
COc1ccc(C(=O)O)cc1S(=O)(=O)NCc1ccncc1	17.1%	16.2%	0.1	3.3	0.1%	-8.5
C=CCn1c(N)cc(=O)nc1SCC(=O)Nc1ccccc1C(N)=O	-1.7%	-3.0%	9.1	13.0	1.2%	-2.3
COc1cccc(NC(=O)C(=O)NCC(c2ccc3c(c2)OCO3)N2CCOCC2)c1 (stereo not given)	16.4µM*	u	x	x	-1.1%	x
CC(C)C[C@H]1CN(CCCC[C@H]2CNC(=O)C(=O)N2CCc2ccc(O)cc2)C(=O)C(=O)N1Cc1ccccc1	-6.1%	-5.5%	12.3	-3.5	x	-10.2
COc1ccc(NC(=O)c2cn(-c3ccccc3)nc2-c2cc3ccccc3o2)cc1	20.6µM*	16.4µM*	-2.1	-2.1	2.1%	-3.0
CN1CCN(C(=O)/C=C/c2ccc(Cl)cc2)CC1	7.1%	5.7%	4.8	-23.9	-2.7%	-0.5
Cc1cc(C(=O)CSc2nnc(C3COc4ccccc4O3)n2C)c(C)n1-c1ccc(F)cc1 (stereo not given)	u	u	-15.7	-2.5	13.9%	-10.7
COc1ccc(S(=O)(=O)Nc2ccccc2OC)cc1NC(=O)CC1CC2CCC1C2 (stereo not given)	16.4µM*	u	-1.0	2.3	5.6%	-4.9
Cc1ccc(NC(=O)CCCC(=O)OC(C)C(=O)c2ccccc2)cc1 (stereo not given)	-6.8%	-0.5%	3.4	25.1	x	6.5
